Screening results deposited in PubChem by several laboratories.
Most compounds without a hit are left out; they make up all but 4.1% or so of the library.
EBV LMP1 NFkB – reduces LMP1-driven NF-kappaB luciferase signal; inhibition, % at 12.5 µM; 0.69% of 350,000 active; LMP1-induced NF-kappaB luciferase reporter cells, luminescence; in the data active means inhibition above about 41%
TROY signal inh – TROY signaling inhibition; Q293 LMP1-TROYcd NF-kB luciferase reporter, 4 h; 0.98% of 360,000 active; AID 1347056; inhibition, % at 10 µM;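 active means compounds whose plate-normalised and pattern-corrected inhibition of the luciferase reporter signal at the single screening dose is 50% or more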
Peg3 prom inh – Peg3 promoter activity inhibition; HeLa PEG-Prom luciferase reporter, luminescence, overnight; inhibition, % at 20 µM; 1.7% of 360,000 active; AID 588405;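 active means inhibition of at least 50% at 20 µM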
TWEAK-Fn14 inh – inhibitors of TWEAK-Fn14 interaction signaling. TWEAK-stimulated Fn14 reporter cells, luciferase luminescence, 8 h. inhibition, % at 10 µM. 2% of 360,000 active. AID 1159606; in the data active means inhibition above about 50%
Shn3 inh set2 – Schnurri-3 reporter inhibition in Clone20 osteoblasts; Clone20 osteoblast Shn3 3'UTR firefly luciferase, 24 h; inhibition, % at 12.5 µM; 0.52% of 360,000 active;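 active means mean inhibition of at least 75% with every replicate also reaching 75%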
MITF TRPM1 inh – reduces MITF-dependent TRPM1 promoter luciferase signal; 0.83% of 330,000 active; inhibition, % at 12.5 µM; SK-MEL-5 TRPM1 promoter luciferase, 24 h;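 active means mean inhibition across replicates of 60% or more, whatever share of single replicates reaches that level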
Numbers stand for hits; . = inactive; / = no result given.

SMILES	EBV LMP1 NFkB	TROY signal inh	Peg3 prom inh	TWEAK-Fn14 inh	Shn3 inh set2	MITF TRPM1 inh
CSc1ccc(C(O)c2ncc(-c3cccc(OCc4ccccc4)c3)[nH]2)cc1 (stereo unspecified)	/	.	.	.	.	/
O=C(O)c1cn(-c2ccc(F)c(F)c2)c2c(F)c(F)c(F)c(F)c2c1=O	.	.	.	.	.	.
O=C(Nc1cccc(S(=O)(=O)Nc2ccc(Cl)cc2)c1)c1ccc(Cl)nc1	.	53	.	80	91	.
C[C@H]1CN([C@@H](C)CO)C(=O)c2cc(Br)cnc2O[C@@H]1CN(C)C(=O)CN(C)C	.	.	.	.	.	/
Cc1ccc(C2(CCNS(=O)(=O)c3ccc(C)cc3)CCOC(C(C)C)C2)cc1 (stereo unspecified)	.	.	.	.	.	.
O=C(NC1CCCCC1)N1CCN(c2ccc([N+](=O)[O-])cc2)CC1	75.3	.	.	.	.	.
C/C(=N\NC(=S)NC1CCCCC1)c1ccc(Cl)c(Cl)c1	.	.	.	61.9	.	.
CC(C)Oc1ccc(C(CC(=O)N(C)CCC#N)c2ccc(F)cc2)cc1 (stereo unspecified)	.	.	.	.	.	.
COc1ccc(NC(=O)/C(Cl)=C(/Cl)S(=O)(=O)Cc2ccccc2)cn1	90	77	100	101	97	94
CC(C)c1cccc(C(C)C)c1NC(=O)COc1nncc2ccccc12	.	.	.	.	.	.
C=CCCC(=O)NC1CC(C)(C)Cc2c1cnn2-c1ccc(OC)cc1 (stereo unspecified)	.	.	.	.	.	.
COc1c(C)cccc1C(=O)NC(=S)Nc1ccccc1N1CCCC1	.	68	.	57	.	.
Cc1nc(NC(=O)c2ccccc2)sc1-c1csc(NCCc2ccccc2)n1	.	.	.	54	.	.
Cc1ccc(NC(=O)c2cc3ccccc3oc2=N)cc1	50	.	.	98	.	.
COc1ccc(C2=NS(=O)(=O)N(C)C(C(=O)NCc3ccc4c(c3)OCO4)=C2)cc1OC	.	.	.	.	.	.
O=c1[nH][nH]c(-c2ccccc2O)c1C(C[N+](=O)[O-])c1ccc(Br)cc1 (stereo unspecified)	.	.	.	.	.	.
COc1ccc(-c2nc(-c3ccc(NC(=O)c4ccc(Br)o4)cc3)no2)cc1OC	.	.	54	.	.	.
COc1ccccc1C(=O)NCCC(=O)N1CCN(S(=O)(=O)c2ccccc2C(F)(F)F)CC1	.	.	.	.	.	.
CCOC(=O)C1CCN(C(=O)CCc2c(C)nc3cc(-c4ccccc4)nn3c2C)CC1	.	.	.	.	.	.
CC(C)CN1CCN=C1N(C)C	.	.	.	.	.	.
CCOC(=O)c1c(C)n(C)c2ccc(OCC(O)CNCCc3ccccc3)cc12 (stereo unspecified)	.	.	.	.	.	.
CN1CCN(c2ccc(NC(=O)c3ccc4ccccc4c3)cc2)CC1	.	65	.	78	.	.
CC(C)(C)NC(=O)CN(C(=O)C1CSC(=O)C1)c1ccc2c(c1)OCCO2 (stereo unspecified)	.	54	.	61	.	.
COc1ccc(OC)c(/C=C/C(=O)c2ccc3c(c2)OCCO3)c1	.	.	.	.	.	.
Cc1ccc(N/C(N)=N/c2nc(C)cc(N3CCCCC3)n2)c(C)c1	.	61	91	.	96	.
SMILES	EBV LMP1 NFkB	TROY signal inh	Peg3 prom inh	TWEAK-Fn14 inh	Shn3 inh set2	MITF TRPM1 inh
Cc1ccc(S(=O)(=O)N2CCCCC2C(=O)N(C)c2ccccc2)cc1 (stereo unspecified)	.	.	.	.	.	.
COc1ccccc1-n1c(SCC(=O)N2CCCCC2)nc(O)c(Cc2ccccc2)c1=O	.	.	97	.	.	.
COc1ccc(CCNC(=O)c2nnc(Cc3ccc(Cl)cc3)o2)cc1OC	.	.	.	.	.	.
O=C(CNC(=O)c1cccs1)c1ccc(F)cc1	.	.	.	52	.	.
O=C(/C=C/c1ccccc1)CC(O)(c1ccccc1)C(F)(F)C(F)F (stereo unspecified)	.	64	101	69	.	.
C/C(=N\NC(=O)c1ccccc1NC(=O)c1ccc(Cl)cc1)c1ccncc1	54	.	64	.	.	.
CCOc1ccc(N(C(C)C(=O)N2CCCCCC2)S(C)(=O)=O)cc1 (stereo unspecified)	71	.	.	.	.	.
CC1=NNC(=O)/C1=C\c1cn(-c2ccccc2)nc1-c1ccc(F)cc1	.	75	112	100	.	92
Cc1ccccc1NC(=O)Cc1nc(COC(=O)CSc2ccccc2)cs1	.	.	.	.	.	.
COc1ccc(CN2CCOCC2)cc1Br	.	.	.	.	.	.
COc1ccc(-c2nn(-c3ccccc3)cc2/C=C/C(=O)N2CCN(c3ccccn3)CC2)cc1	.	.	52	.	.	.
CC(C(=O)Nc1ccc(C#N)cc1)N(C)CC(=O)Nc1ccccc1Br (stereo unspecified)	.	.	.	.	.	.
Cn1c(=O)[nH]c(=O)c2c1nc([N+](=O)[O-])n2Cc1ccccc1	95	.	117	73	98	93
Cc1ccc(C(=O)c2ccccc2C(=O)OCC(=O)Nc2ccc(SC(F)F)cc2)cc1	.	.	.	53	.	.
COc1ccccc1N1CCN(C(=O)c2sc3nc(C)nc(N4CCN(c5ccccn5)CC4)c3c2C)CC1	.	.	.	.	.	.
COc1ccc(-c2csc(NC(C)c3nc4cc(Cl)c(Cl)cc4n3CCCO)n2)cc1 (stereo unspecified)	.	55	.	.	.	.
C=CCN=c1scc(-c2ccc(F)cc2)n1/N=C/c1ccccn1	.	.	.	.	.	.
COC(=O)CN(c1ccccc1)S(=O)(=O)c1cc(Br)ccc1OC	.	.	.	.	.	.
CCC(C)NC(=O)CCc1c(C)nc2c(c(C)nn2-c2ccccc2)c1C (stereo unspecified)	.	.	.	.	.	.
OC(c1cc(C(F)(F)F)nc2c(C(F)(F)F)cccc12)C1CCCCN1 (stereo unspecified)	.	.	93	.	.	.
O=C(Nc1cccc(OC(F)(F)F)c1)C1Cc2c(-c3ccccc3Oc3ccccc3)ccnc2O1 (stereo unspecified)	/	.	.	.	.	/
CCSCCc1nnc(NC(=O)Nc2cccc(C(F)(F)F)c2)s1	.	63.0	.	63.8	.	66.9
CN1C(=O)c2ccc(C(=O)Nc3nccs3)cc2C1=O	.	.	.	.	.	.
CCCCNc1c(-c2cccc(-c3ccc(OC)cc3)c2)nc2cc(C)ccn12	.	.	89	.	87	.
Cn1nccc1C(=O)Nc1ccc(S(=O)(=O)N2CCCC2)cc1	.	.	.	.	.	.
CCCCn1c(NC(=O)CC)c(C#N)c2nc3ccccc3nc21	.	.	.	.	.	.
c1ccc2[nH]c(-c3cnco3)cc2c1	.	52.0	.	64.1	.	.
CCn1cnc2cc(NCc3ccc(N(C)C)cc3)ccc21	.	67	.	65	.	.
CCCCN(Cc1ccco1)S(=O)(=O)c1csc(C(N)=O)c1	.	.	.	.	.	.
CN(C)c1ccc(CNc2ccc3c(c2)ncn3C(C)(C)C)cc1	.	87	.	58	.	.
